Test results published in PubChem BioAssay AID1159580 (chemical genetic matrix, 2015).
Out of some 5,500 compounds screened, about 2,000 (36%) were called active. Roughly 18% stayed inconclusive and do not appear here. Cut-off read from the data, not from the text of the source: active = normalized growth mostly below about 0.91 (no sharp cut-off); inconclusive = no clear call, values can overlap the other calls; inactive = mostly above about 0.92. The list shows a part of the results.

Assay: chemical genetic growth profiling, strain panel (AID 1159580);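 note: tested at 20 µM; growth read once vehicle control cultures reached saturation at 30 °C; 1 = growth at the plate median or of vehicle wells; lower values mean less growth of the strain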
Conditions: S. cerevisiae deletion strains, growth OD
[1] = locus YHR030C, strain SLT2, stronger effect = lower value
[2] = locus YHR079C, strain IRE1, stronger effect = lower value
[3] = locus YJL095W, strain BCK1, stronger effect = lower value
[4] = locus YJR066W, strain TOR1, stronger effect = lower value
[5] = locus YLR113W, strain HOG1, stronger effect = lower value
[6] = locus YNL183C, strain NPR1, stronger effect = lower value
[7] = locus YOR231W, strain MKK1, stronger effect = lower value
[8] = locus YPL256C, strain CLN2, stronger effect = lower value

Measured: normalized growth

O=C(NC(=O)c1c(F)cccc1F)Nc1cc(Cl)c(OC(F)(F)C(F)C(F)(F)F)cc1Cl (stereo unspecified)
inactive: locus YAL021C, strain ccr4, stronger effect = lower value 0.983 | locus YAL026C, strain drs2, stronger effect = lower value 0.987 | locus YAL030W, strain snc1, stronger effect = lower value 0.998 | locus YBL061C, strain skt5, stronger effect = lower value 0.974 | locus YBR009C, strain hhf1, stronger effect = lower value 0.997 | locus YBR023C, strain chs3, stronger effect = lower value 0.981 | locus YBR171W, strain sec66, stronger effect = lower value 0.987 | locus YBR231C, strain swc5, stronger effect = lower value 0.977 | locus YBR279W, strain paf1, stronger effect = lower value 0.988 | locus YCL011C, strain gbp2, stronger effect = lower value 0.987 | locus YCL016C, strain dcc1, stronger effect = lower value 0.988 | locus YCL061C, strain MRC1, stronger effect = lower value 0.989 | locus YCL069W, strain vba3, stronger effect = lower value 0.99 | locus YCR088W, strain abp1, stronger effect = lower value 0.988 | locus YDL005C, strain med2, stronger effect = lower value 0.984 | locus YDL040C, strain nat1, stronger effect = lower value 0.98 | locus YDR001C, strain nth1, stronger effect = lower value 0.991 | locus YDR069C, strain doa4, stronger effect = lower value 0.989 | locus YDR137W, strain rgp1, stronger effect = lower value 0.988 | locus YDR159W, strain sac3, stronger effect = lower value 1 | locus YDR195W, strain ref2 1.01 | locus YDR297W, strain sur2, stronger effect = lower value 0.978 | locus YDR334W, strain swr1, stronger effect = lower value 0.981 | locus YDR335W, strain msn5, stronger effect = lower value 0.99 | locus YDR392W, strain spt3, stronger effect = lower value 0.98 | locus YEL003W, strain gim4, stronger effect = lower value 1.01 | locus YEL037C, strain rad23, stronger effect = lower value 0.991 | locus YEL061C, strain CIN8 (second series), stronger effect = lower value 0.995 | locus YER015W, strain faa2, stronger effect = lower value 0.983 | locus YER016W, strain bim1, stronger effect = lower value 0.996 | locus YER111C, strain swi4, stronger effect = lower value 0.982 | locus YER155C, strain BEM2 (second series), stronger effect = lower value 0.998 | locus YFR010W, strain ubp6, stronger effect = lower value 0.986 | locus YGL167C, strain pmr1, stronger effect = lower value 0.977 | locus YGL173C, strain kem1, stronger effect = lower value 0.999 | locus YGL227W, strain vid30, stronger effect = lower value 0.997 | locus YGL240W, strain doc1, stronger effect = lower value 0.99 | locus YGL253W, strain hxk2, stronger effect = lower value 0.987 | locus YHR013C, strain ard1, stronger effect = lower value 0.96 | locus YHR027C, strain rpn1, stronger effect = lower value 0.996 | [1] 1.04 | [2] 1.03 | locus YHR142W, strain chs7, stronger effect = lower value 0.997 | locus YJL092W, strain hpr5, stronger effect = lower value 0.993 | locus YJL095W, strain BCK1 (second series), stronger effect = lower value 0.986 | [3] 1.04 | locus YJL115W, strain asf1, stronger effect = lower value 0.987 | locus YJL129C, strain trk1, stronger effect = lower value 0.988 | locus YJL154C, strain vps35, stronger effect = lower value 0.985 | locus YJL164C, strain tpk1, stronger effect = lower value 0.988 | locus YJL166W, strain qcr8, stronger effect = lower value 0.995 | locus YJL187C, strain SWE1, stronger effect = lower value 0.986 | [4] 0.977 | locus YKL160W, strain elf1, stronger effect = lower value 0.983 | locus YKR026C, strain gcn3, stronger effect = lower value 0.989 | locus YKR091W, strain srl3, stronger effect = lower value 0.989 | locus YLL001W, strain dnm1, stronger effect = lower value 0.996 | locus YLL026W, stronger effect = lower value 0.995 | locus YLL041C, strain sdh2, stronger effect = lower value 0.994 | locus YLR027C, strain aat2, stronger effect = lower value 0.993 | [5] 1.01 | locus YLR221C, strain rsa3, stronger effect = lower value 0.984 | locus YLR258W, strain gsy2, stronger effect = lower value 0.999 | locus YLR262C, strain YPT6 (second series), stronger effect = lower value 0.995 | locus YLR320W, strain mms22, stronger effect = lower value 0.981 | locus YLR342W, strain FKS1, stronger effect = lower value 0.985 | locus YLR357W, strain rsc2, stronger effect = lower value 0.994 | locus YLR370C, strain arc18, stronger effect = lower value 0.986 | locus YLR384C, strain iki3, stronger effect = lower value 0.976 | locus YML120C, strain ndi1, stronger effect = lower value 0.987 | locus YMR058W, strain fet3, stronger effect = lower value 0.994 | locus YMR125W, strain sto1, stronger effect = lower value 0.979 | locus YMR129W, stronger effect = lower value 0.997 | locus YMR205C, strain PFK2, stronger effect = lower value 0.982 | locus YMR231W, strain pep5, stronger effect = lower value 1 | locus YNL071W, strain lat1, stronger effect = lower value 0.992 | [6] 0.973 | locus YNL209W, strain ssb2, stronger effect = lower value 0.978 | locus YNL248C, strain rpa49, stronger effect = lower value 0.991 | locus YNL322C, strain KRE1 (second series), stronger effect = lower value 0.993 | locus YNR049C, strain mso1, stronger effect = lower value 0.986 | locus YOR001W, strain rrp6, stronger effect = lower value 0.987 | locus YOR070C, strain gyp1, stronger effect = lower value 0.989 | locus YOR080W, strain dia2, stronger effect = lower value 0.991 | locus YOR083W, strain WHI5, stronger effect = lower value 0.988 | locus YOR106W, strain vam3, stronger effect = lower value 0.994 | [7] 0.992 | locus YOR265W, strain rbl2, stronger effect = lower value 0.985 | locus YOR270C, strain vph1, stronger effect = lower value 0.987 | locus YOR290C, strain snf2, stronger effect = lower value 0.977 | locus YPL051W, strain arl3, stronger effect = lower value 0.997 | locus YPL078C, strain atp4, stronger effect = lower value 0.99 | locus YPL106C, strain sse1, stronger effect = lower value 0.976 | locus YPL240C, strain hsp82, stronger effect = lower value 0.984 | [8] 1.03

O=C(Nc1cccc(C(F)(F)F)c1)Oc1ccc(F)cc1Cl
inactive: locus YAR019C, strain CDC15, stronger effect = lower value 0.977 | locus YBL105C, strain PKC1, stronger effect = lower value 0.977 | locus YBR135W, strain CKS1, stronger effect = lower value 0.982 | locus YBR136W, strain MEC1, stronger effect = lower value 0.98 | locus YBR160W, strain CDC28, stronger effect = lower value 0.979 | locus YDL017W, strain CDC7, stronger effect = lower value 0.985 | locus YDL028C, strain MPS1, stronger effect = lower value 0.977 | locus YDL101C, strain DUN1, stronger effect = lower value 0.992 | locus YDL108W, strain KIN28, stronger effect = lower value 0.97 | locus YDL132W, strain cdc53, stronger effect = lower value 0.974 | locus YDL214C, strain PRR2, stronger effect = lower value 0.978 | locus YDR052C, strain DBF4, stronger effect = lower value 0.985 | locus YDR054C, strain cdc34, stronger effect = lower value 0.975 | locus YDR226W, strain ADK1, stronger effect = lower value 0.975 | locus YDR477W, strain SNF1, stronger effect = lower value 0.993 | locus YER123W, strain YCK3, stronger effect = lower value 0.965 | locus YER133W, strain GLC7, stronger effect = lower value 0.983 | locus YFL009W, strain cdc4, stronger effect = lower value 0.974 | locus YFL029C, strain CAK1, stronger effect = lower value 0.977 | locus YFR003C, strain YPI1, stronger effect = lower value 0.982 | locus YFR019W, strain FAB1, stronger effect = lower value 0.987 | locus YFR028C, strain CDC14, stronger effect = lower value 0.98 | locus YGR040W, strain KSS1, stronger effect = lower value 0.977 | locus YGR052W, strain FMP48, stronger effect = lower value 1 | locus YGR092W, strain DBF2, stronger effect = lower value 0.951 | [2] 0.87 | locus YHR082C, strain KSP1, stronger effect = lower value 1.1 | locus YHR205W, strain SCH9, stronger effect = lower value 0.951 | locus YIL147C, strain SLN1, stronger effect = lower value 0.975 | [3] 0.955 | locus YJL128C, strain PBS2, stronger effect = lower value 0.947 | locus YJL157C, strain FAR1, stronger effect = lower value 0.98 | locus YJR016C, strain ILV3, stronger effect = lower value 0.984 | locus YJR066W, strain TOR1 (second series), stronger effect = lower value 0.938 | [4] 1.04 | locus YKL048C, strain ELM1, stronger effect = lower value 1 | locus YKL067W, strain YNK1, stronger effect = lower value 1.01 | locus YKL101W, strain HSL1, stronger effect = lower value 0.983 | locus YKL193C, strain SDS22, stronger effect = lower value 0.983 | locus YKL203C, strain TOR2, stronger effect = lower value 1.02 | locus YLR133W, strain CKI1, stronger effect = lower value 0.976 | locus YLR403W, strain SFP1, stronger effect = lower value 0.964 | locus YML070W, strain DAK1, stronger effect = lower value 0.979 | locus YMR001C, strain CDC5, stronger effect = lower value 0.984 | locus YMR205C, strain PFK2 (second series), stronger effect = lower value 1 | locus YMR277W, strain FCP1, stronger effect = lower value 0.977 | locus YNL006W, strain LST8, stronger effect = lower value 0.976 | locus YNL020C, strain ARK1, stronger effect = lower value 0.967 | locus YNL161W, strain CBK1, stronger effect = lower value 0.983 | [6] 0.998 | locus YNL207W, strain RIO2, stronger effect = lower value 0.972 | locus YNL222W, strain SSU72, stronger effect = lower value 0.973 | locus YNL307C, strain MCK1 (second series), stronger effect = lower value 0.982 | locus YOL078W, strain AVO1, stronger effect = lower value 0.983 | locus YOL136C, strain PFK27, stronger effect = lower value 0.969 | locus YOR061W, strain CKA2, stronger effect = lower value 0.983 | locus YOR119C, strain RIO1, stronger effect = lower value 1.05 | [7] 0.912 | locus YOR329C, strain SCD5, stronger effect = lower value 0.979 | locus YPL031C, strain PHO85, stronger effect = lower value 0.97 | locus YPL153C, strain RAD53, stronger effect = lower value 0.974 | locus YPL204W, strain HRR25, stronger effect = lower value 0.992 | locus YPL209C, strain IPL1, stronger effect = lower value 0.979 | locus YPR025C, strain CCL1, stronger effect = lower value 0.979 | locus YPR106W, strain ISR1, stronger effect = lower value 0.99 | locus YPR111W, strain DBF20, stronger effect = lower value 0.964 | strain NNK1, stronger effect = lower value 0.989 | strain TSCII, stronger effect = lower value 0.972
active: [1] 0.822 | [5] 0.762 | [8] 0.778
